# This excerpt belongs to a sample that is enriched for the strongest signals.
# B1: HPA (Helix pomatia), Q2F1K8 (protein)
# chain: MQAFYSGLLLLCVVAFAAAQRVQSGKIDCGNDAGWAKVPSDDPGRDNTRELAKNITFASPYCRPPVVLLSITQLDVEQSQNLRVIARLYSVSPTGFKASCYTWHNTKVYSMSISWISIENY
# Experiments:
# Assay in all cases: glycan array binding signal (z-score within array); higher = stronger binding
# Details in all cases: glycan notation: IUPAC condensed, linker removed
# [1] = target: Fuc(a1-2)Gal(b1-3)GlcNAc(b1-3)[Gal(b1-4)[Fuc(a1-3)]GlcNAc(b1-6)]Gal(b1-4)Glc
# In short: (§1)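 Glycan array data came from 3228 arrays in the Consortium for Functional Glycomics database, and only arrays with an available protein sequence were kept. Glycan names were put into IUPAC-condensed notation, and columns mapping to the same glycan were averaged. The binding signal is a within-array Z-score, averaged across arrays of one protein sequence run at different concentrations or buffers and across linkers. A negative Z-score can be read as non-binding.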
# [2] = target: Fuc(a1-2)Gal(b1-3)[Fuc(a1-4)]GlcNAc(b1-2)Man(a1-3)[Fuc(a1-2)Gal(b1-3)[Fuc(a1-4)]GlcNAc(b1-2)Man(a1-6)]Man(b1-4)GlcNAc(b1-4)GlcNAc
# In short: as §1
# [3] = target: Fuc(a1-2)Gal(b1-4)[Fuc(a1-3)]GlcNAc
# In short: as §1
# Fuc(a1-2)GlcNAc = target: Fuc(a1-2)GlcNAc
# In short: as §1
# [4] = target: Fuc(a1-2)[Gal(a1-3)]Gal(b1-3)GalNAc
# In short: as §1
# [5] = target: Fuc(a1-2)[GalNAc(a1-3)]Gal(b1-4)GlcNAc(b1-2)Man(a1-3)[Fuc(a1-2)[GalNAc(a1-3)]Gal(b1-4)GlcNAc(b1-2)Man(a1-6)]Man(b1-4)GlcNAc(b1-4)GlcNAc
# In short: as §1
# [6] = target: Fuc(a1-2)[GalNAc(a1-3)]Gal(b1-4)GlcNAc(b1-3)Gal(b1-4)GlcNAc
# In short: as §1
# [7] = target: Fuc(a1-2)[GalNAc(a1-3)]Gal(b1-4)GlcNAc(b1-3)Gal(b1-4)GlcNAc(b1-3)Gal(b1-4)GlcNAc
# In short: as §1
# [8] = target: Fuc(a1-2)[GalNAc(a1-3)]Gal(b1-4)[Fuc(a1-3)]GlcNAc(b1-3)GalNAc
# In short: as §1
# [9] = target: Fuc(a1-2)[GalNAc(a1-4)]Gal(b1-4)GlcNAc
# In short: as §1
# [10] = target: Fuc(a1-3)[Gal(b1-4)]Glc6S
# In short: as §1
# [11] = target: Fuc(a1-3)[Gal(b1-4)]GlcNAc(b1-2)Man(a1-3)[Fuc(a1-3)[Gal(b1-4)]GlcNAc(b1-2)Man(a1-6)]Man(b1-4)GlcNAc(b1-4)GlcNAc
# In short: as §1
# [12] = target: Fuc(a1-3)[Gal(b1-4)]GlcNAc(b1-3)Gal(b1-4)[Fuc(a1-3)]GlcNAc
# In short: as §1
# [13] = target: Fuc(a1-3)[Gal(b1-4)]GlcNAc(b1-4)Gal(b1-4)[Fuc(a1-3)]GlcNAc(b1-4)Gal(b1-4)[Fuc(a1-3)]GlcNAc
# In short: as §1
# [14] = target: Fuc(a1-3)[Neu5Ac(a2-3)]Gal(b1-4)GlcNAc(b1-3)GalNAc
# In short: as §1
# Gal(a1-3)Gal(b1-3)GlcNAc = target: Gal(a1-3)Gal(b1-3)GlcNAc
# In short: as §1
# [15] = target: Gal(a1-3)Gal(b1-4)GlcNAc(b1-6)GalNAc
# In short: as §1
# Gal(a1-4)Gal(b1-4)GlcNAc = target: Gal(a1-4)Gal(b1-4)GlcNAc
# In short: as §1
# Gal(b1-2)Gal = target: Gal(b1-2)Gal
# In short: as §1
# Gal(b1-3)GalNAc(b1-3)Gal = target: Gal(b1-3)GalNAc(b1-3)Gal
# In short: as §1
# [16] = target: Gal(b1-3)GalNAc(b1-4)[Neu5Ac(a2-3)]Gal(b1-4)Glc
# In short: as §1
# Gal(b1-3)GlcNAc(b1-2)Man = target: Gal(b1-3)GlcNAc(b1-2)Man
# In short: as §1
# [17] = target: Gal(b1-3)GlcNAc(b1-3)Gal(b1-4)GlcNAc(b1-3)Gal(b1-4)GlcNAc(b1-2)[Gal(b1-3)GlcNAc(b1-3)Gal(b1-4)GlcNAc(b1-3)Gal(b1-4)GlcNAc(b1-6)]Man(a1-6)[Gal(b1-3)GlcNAc(b1-3)Gal(b1-4)GlcNAc(b1-3)Gal(b1-4)GlcNAc(b1-2)Man(a1-3)]Man(b1-4)GlcNAc(b1-4)[Fuc(a1-6)]GlcNAc
# In short: as §1
# [18] = target: Gal(b1-3)GlcNAc(b1-3)Gal(b1-4)GlcNAc(b1-6)[Gal(b1-3)GlcNAc(b1-3)]Gal(b1-4)Glc
# In short: as §1
# [19] = target: Gal(b1-3)GlcNAc(b1-6)[Gal(b1-3)]GalNAc
# In short: as §1
# [20] = target: Gal(b1-3)[Fuc(a1-4)]GlcNAc(b1-2)Man(a1-3)[Gal(b1-3)[Fuc(a1-4)]GlcNAc(b1-2)Man(a1-6)]Man(b1-4)GlcNAc(b1-4)GlcNAc
# In short: as §1
# [21] = target: Gal(b1-4)GlcNAc(b1-2)Man(a1-3)[GlcNAc(b1-4)][Gal(b1-4)GlcNAc(b1-2)Man(a1-6)]Man(b1-4)GlcNAc(b1-4)GlcNAc
# In short: as §1
# [22] = target: Gal(b1-4)GlcNAc(b1-3)Gal(b1-4)GlcNAc(b1-3)Gal(b1-4)GlcNAc(b1-2)[Gal(b1-4)GlcNAc(b1-3)Gal(b1-4)GlcNAc(b1-3)Gal(b1-4)GlcNAc(b1-6)]Man(a1-6)[Gal(b1-4)GlcNAc(b1-3)Gal(b1-4)GlcNAc(b1-3)Gal(b1-4)GlcNAc(b1-2)Man(a1-3)]Man(b1-4)GlcNAc(b1-4)[Fuc(a1-6)]GlcNAc
# In short: as §1
# [23] = target: Gal(b1-4)GlcNAc(b1-3)Gal(b1-4)GlcNAc(b1-3)Gal(b1-4)GlcNAc(b1-3)Gal(b1-4)GlcNAc(b1-3)Gal(b1-4)GlcNAc(b1-2)Man(a1-3)[Gal(b1-4)GlcNAc(b1-3)Gal(b1-4)GlcNAc(b1-3)Gal(b1-4)GlcNAc(b1-3)Gal(b1-4)GlcNAc(b1-3)Gal(b1-4)GlcNAc(b1-2)Man(a1-6)]Man(b1-4)GlcNAc(b1-4)[Fuc(a1-6)]GlcNAc
# In short: as §1
# [24] = target: Gal(b1-4)GlcNAc(b1-3)Gal(b1-4)GlcNAc(b1-6)[Gal(b1-3)]GalNAc
# In short: as §1
binder,measurement,setting,value
B1,glycan array binding signal (z-score),[1],-0.454
same,glycan array binding signal (z-score),[2],4.62
same,glycan array binding signal (z-score),[3],-0.109
same,glycan array binding signal (z-score),Fuc(a1-2)GlcNAc,-0.295
same,glycan array binding signal (z-score),[4],-0.303
same,glycan array binding signal (z-score),[5],3.07
same,glycan array binding signal (z-score),[6],2.66
same,glycan array binding signal (z-score),[7],3.15
same,glycan array binding signal (z-score),[8],0.306
same,glycan array binding signal (z-score),[9],2.81
same,glycan array binding signal (z-score),[10],0.244
same,glycan array binding signal (z-score),[11],-0.126
same,glycan array binding signal (z-score),[12],-0.242
same,glycan array binding signal (z-score),[13],-0.09
same,glycan array binding signal (z-score),[14],4.26
same,glycan array binding signal (z-score),Gal(a1-3)Gal(b1-3)GlcNAc,-0.213
same,glycan array binding signal (z-score),[15],-0.173
same,glycan array binding signal (z-score),Gal(a1-4)Gal(b1-4)GlcNAc,-0.114
same,glycan array binding signal (z-score),Gal(b1-2)Gal,-0.074
same,glycan array binding signal (z-score),Gal(b1-3)GalNAc(b1-3)Gal,-0.375
same,glycan array binding signal (z-score),[16],-0.291
same,glycan array binding signal (z-score),Gal(b1-3)GlcNAc(b1-2)Man,-0.119
same,glycan array binding signal (z-score),[17],0.092
same,glycan array binding signal (z-score),[18],-0.34
same,glycan array binding signal (z-score),[19],-0.205
same,glycan array binding signal (z-score),[20],2.87
same,glycan array binding signal (z-score),[21],-0.311
same,glycan array binding signal (z-score),[22],0.257
same,glycan array binding signal (z-score),[23],0.027
same,glycan array binding signal (z-score),[24],0.365
